Source: PubChem BioAssay
For some assays here: Entries with a potency or affinity are not part of this list. This is one part of the list. The source made the active and inactive calls.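 Rule for the calls, unless noted: active = fluorescence ratio falls more than 5 SD below the full-stimulation control mean, in both duplicate runs; inactive = the rest.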

What was measured:
[1] = target: Short transient receptor potential channel 4 (Mus musculus) (UniProt Q9QUQ5); assay: DAMGO-gated TRPC4 membrane potential modulation – cell-based, second specificity screen, HEK293 TRPC4/mu-opioid, selectivity assay for TRPC6 inhibitor project, confirmation (AID 2776;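 active = compounds whose fluorescence signal differed from control wells by over 3 SD, either direction, in both duplicate plates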); settings: HEK293 TRPC4/MOR, membrane potential dye fluorescence, at 10 µM, channel activated by saturating DAMGO dose; active compounds read high
Short transient receptor potential channel 4 (Mus musculus), sequence (Q9QUQ5 whole entry, looked up): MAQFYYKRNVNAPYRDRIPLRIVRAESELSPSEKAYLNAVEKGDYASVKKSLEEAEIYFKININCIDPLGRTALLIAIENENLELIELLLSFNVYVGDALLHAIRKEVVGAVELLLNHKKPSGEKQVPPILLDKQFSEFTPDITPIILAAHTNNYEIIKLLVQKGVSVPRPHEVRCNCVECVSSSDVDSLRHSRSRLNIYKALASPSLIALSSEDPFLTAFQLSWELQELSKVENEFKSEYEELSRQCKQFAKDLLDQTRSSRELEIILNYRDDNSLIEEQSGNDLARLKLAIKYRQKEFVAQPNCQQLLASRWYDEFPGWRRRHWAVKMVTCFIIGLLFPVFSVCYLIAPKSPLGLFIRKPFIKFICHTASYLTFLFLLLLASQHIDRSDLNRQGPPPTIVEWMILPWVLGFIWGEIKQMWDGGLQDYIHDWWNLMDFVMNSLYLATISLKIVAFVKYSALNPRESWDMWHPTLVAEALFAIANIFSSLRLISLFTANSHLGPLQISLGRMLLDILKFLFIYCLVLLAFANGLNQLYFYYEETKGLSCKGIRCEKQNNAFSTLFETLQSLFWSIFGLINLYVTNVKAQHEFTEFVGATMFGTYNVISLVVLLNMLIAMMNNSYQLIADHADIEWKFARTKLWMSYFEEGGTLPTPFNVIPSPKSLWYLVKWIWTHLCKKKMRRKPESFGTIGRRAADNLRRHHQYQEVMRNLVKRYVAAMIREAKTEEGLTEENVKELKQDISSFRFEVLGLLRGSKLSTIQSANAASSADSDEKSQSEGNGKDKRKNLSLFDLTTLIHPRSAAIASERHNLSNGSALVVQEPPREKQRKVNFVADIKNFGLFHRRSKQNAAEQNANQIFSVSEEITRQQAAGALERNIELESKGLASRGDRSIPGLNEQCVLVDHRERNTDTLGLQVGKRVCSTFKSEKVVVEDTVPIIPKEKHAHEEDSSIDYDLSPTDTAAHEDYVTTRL

[2] = tested on: transient receptor potential cation channel C4 (TRPC4), mouse; assay: membrane potential change in TRPC4 cells – cell-based, HEK293 TRPC4/mu-opioid, membrane potential dye, selectivity assay for TRPC6 inhibitor project, confirmation (AID 2777;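 active = rise or fall in signal beyond 3 SD of buffer-only wells in both replicate plates, either sign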;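 note: integrated kinetic ratio of fluorescence range over baseline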); settings: membrane potential fluorescence, at 10 µM
[3] = parental HEK293 depolarization signal interference – cell-based, second counter screen, counter-screen for TRPC6 inhibitor project, confirmation (AID 2779;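 active = membrane potential signal moving either way by over 3 SD of the maximum-effect control, in both duplicate plates, meaning non-specific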); settings: parental HEK293 membrane potential dye fluorescence; at 10 µM; maximal acetylcholine challenge after compound addition
[4] = nonspecific voltage dye signal in HEK293 – cell-based, parental HEK293, counter-screen for TRPC6 inhibitor project, confirmation (AID 2780;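 active = membrane potential signal shifting up or down by more than 3 SD of buffer-only wells, on both duplicate plates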;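 for membrane potential signal change: plate controls were buffer EC0 wells for no effect and acetylcholine ECmax wells for full effect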); settings: parental HEK293 membrane potential dye fluorescence; at 10 µM
[5] = target: Short transient receptor potential channel 6 (Mus musculus) (UniProt Q61143); assay: blockers of TRPC6 cation channel activity – HEK293 cells, membrane potential dye, duplicate, confirmation (AID 488960); settings: ACh-evoked depolarization, at 10 µM; active compounds read high;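 for inhibition: integrated fluorescence ratio of peak minus minimum over baseline after agonist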
Short transient receptor potential channel 6 (Mus musculus), sequence (Q61143 whole entry, looked up): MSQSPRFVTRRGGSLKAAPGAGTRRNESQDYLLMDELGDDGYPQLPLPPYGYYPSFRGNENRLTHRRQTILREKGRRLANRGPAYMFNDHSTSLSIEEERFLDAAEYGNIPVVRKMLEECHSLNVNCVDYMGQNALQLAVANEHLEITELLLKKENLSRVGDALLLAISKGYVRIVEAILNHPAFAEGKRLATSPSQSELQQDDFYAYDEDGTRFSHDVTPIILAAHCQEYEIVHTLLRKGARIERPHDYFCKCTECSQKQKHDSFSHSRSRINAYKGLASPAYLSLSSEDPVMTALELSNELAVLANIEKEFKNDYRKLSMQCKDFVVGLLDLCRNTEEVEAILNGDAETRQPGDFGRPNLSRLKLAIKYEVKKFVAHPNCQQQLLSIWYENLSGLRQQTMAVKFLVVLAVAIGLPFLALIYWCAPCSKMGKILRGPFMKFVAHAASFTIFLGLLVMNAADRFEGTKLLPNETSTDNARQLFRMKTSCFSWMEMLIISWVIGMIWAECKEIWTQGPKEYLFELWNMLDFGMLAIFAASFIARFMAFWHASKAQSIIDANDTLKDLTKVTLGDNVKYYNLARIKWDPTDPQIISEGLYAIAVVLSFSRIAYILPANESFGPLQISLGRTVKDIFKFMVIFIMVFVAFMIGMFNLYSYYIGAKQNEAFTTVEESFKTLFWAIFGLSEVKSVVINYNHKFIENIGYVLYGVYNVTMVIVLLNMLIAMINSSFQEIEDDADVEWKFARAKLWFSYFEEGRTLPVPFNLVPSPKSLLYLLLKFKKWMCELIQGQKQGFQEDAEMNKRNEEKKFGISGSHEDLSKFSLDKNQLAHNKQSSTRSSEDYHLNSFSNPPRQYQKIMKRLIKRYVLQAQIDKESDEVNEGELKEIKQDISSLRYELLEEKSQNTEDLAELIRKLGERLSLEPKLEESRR

[6] = target: Short transient receptor potential channel 6 (Mus musculus) (UniProt Q61143); assay: mouse TRPC6 channel activators, confirmation, HEK293 cells, membrane potential dye, duplicate (AID 488961;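 active = ratio signal rise beyond 5 SD above unstimulated control wells' mean, seen in both duplicate runs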); settings: HEK293-TRPC6 membrane potential dye fluorescence, FDSS, at 10 µM; active compounds read high
[7] = tested on: TRPC4 (transient receptor potential cation channel C4 beta), mouse; assay: potentiation of DAMGO EC20 TRPC4 response – cell-based, second round, Fluo-4, HEK293 TRPC4beta/mu-opioid, 1 µM, confirmation (AID 2554;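 active = primary screen hit whose fluorescence ratio, in both repeats, exceeds the weak agonist control mean by 3 SD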); settings: DAMGO EC20, Fluo-4 calcium flux, at 1 µM; active compounds read high
[8] = tested on: TRPC4 beta (transient receptor potential cation channel C4), mouse; assay: potentiation of DAMGO EC20 TRPC4 response – cell-based, Fluo-4, HEK293 TRPC4beta/mu-opioid, confirmation (AID 2555;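 active = primary screen hit whose calcium fluorescence ratio, in both repeats, exceeds the weak agonist control mean by 3 SD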); settings: DAMGO EC20, Fluo-4 calcium flux, at 10 µM; active compounds read high
[9] = tested on: TRPC4 (mouse), co-expressed with 5HT1a in HEK293; assay: enhancement of serotonin-evoked TRPC4 response – cell-based, second counter screen, HEK293 TRPC4/5HT1a, Fluo-4, counter-screen for TRPC4 potentiator project, confirmation (AID 434979;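 active = signal rise over 3 SD above mean of control wells given weak agonist, in both repeats and first screen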); settings: Fluo-4 calcium flux, at 10 µM, serotonin added at its EC20 dose; active compounds read high
[10] = nonspecific voltage dye response without TRPC6 – cell-based, parental HEK293, counter-screen for TRPC6 modulator project, confirmation (AID 488924;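 active = membrane potential signal moves up or down beyond 5 SD from buffer-only wells, on both duplicate plates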); settings: parental HEK293, membrane potential dye fluorescence; at 10 µM
[11] = membrane potential response modulators in host HEK293 cells – cell-based, second counter-screen, parental HEK293, membrane potential dye, counter-screen for TRPC6 modulator project, confirmation (AID 488926;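 active = membrane potential signal drops by more than 5 SD from the mean control signal, in both duplicate plates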); settings: parental HEK293, membrane potential dye fluorescence, at 10 µM, after compound, maximal acetylcholine stimulation; active compounds read high
[12] = tested on: Transient receptor potential cation channel subfamily C member 4 (mouse); assay: off-target membrane potential effects via mouse TRPC4 – cell-based, HEK293 TRPC4/mu-opioid, membrane potential dye, selectivity assay for TRPC6 modulator project, confirmation (AID 488927;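 active = membrane potential signal moved up or down beyond 5 SD of buffer control wells, in both duplicate plates, actives on both sides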;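 note: plate controls were assay buffer wells for no effect and DAMGO maximal-effect wells for full effect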); settings: membrane potential fluorescence, at 10 µM
[13] = tested on: TRPC4 (transient receptor potential cation channel C4), mouse; assay: DAMGO-evoked mouse TRPC4 response blockade – cell-based, second screen, HEK293 TRPC4/mu-opioid, membrane potential dye, selectivity assay for TRPC6 modulator project, confirmation (AID 488928;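 active = drop in membrane potential signal beyond 5 SD of the control wells in both duplicate plates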;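 note: TRPC4 counter screen for TRPC6 hits run under conditions tuned for TRPC6 not TRPC4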); settings: membrane potential dye fluorescence, at 10 µM, stimulated with maximal-effect DAMGO; active compounds read high
[14] = tested on: TRPC4 beta (transient receptor potential cation channel C4), mouse; assay: TRPC4 cation channel opening, retest – cell-based, Fluo4 calcium, HEK293 TRPC4beta/mu-opioid, duplicates, 10 µM, confirmation (AID 2426;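 active = fluorescence ratio normalized to control raised more than 50% in primary screen plus both repeat runs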;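 note: percent rise of integrated ratio over buffer wells lacking compound which define 0%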); settings: Fluo4 calcium fluorescence, at 10 µM; active compounds read high
[15] = tested on: transient receptor potential cation channel C4 beta (TRPC4), mouse; assay: TRPC4 cation channel opening, second retest – cell-based, second round, Fluo4, HEK293 TRPC4beta/mu-opioid, 1 µM, confirmation (AID 2461;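 active = primary screen active and over 50% activation in each of two duplicate runs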;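 for activation: 0% = wells without test compound as baseline of integrated fluorescence ratio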); settings: Fluo4 calcium fluorescence, at 1 µM; active compounds read high
[16] = target: Short transient receptor potential channel 4 (Mus musculus) (UniProt Q9QUQ5); assay: blockers of DAMGO-evoked TRPC4 calcium flux – cell-based, Fluo4, HEK293 TRPC4beta/mu-opioid, confirmation (AID 2636;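 active = calcium signal cut by more than 3 SD below the full-agonist control yet still positive, in both repeats and the earlier primary screen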); settings: at 10 µM; active compounds read high
[17] = target: Short transient receptor potential channel 4 (Mus musculus) (UniProt Q9QUQ5); assay: blockers of DAMGO-evoked TRPC4 calcium flux – cell-based, second round, Fluo4, HEK293 TRPC4beta/mu-opioid, 1 µM, confirmation (AID 2637;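 active = calcium signal ratio cut to more than 3 SD under the fully stimulated control mean yet still positive, in both repeats and the primary screen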); settings: at 1 µM; active compounds read high
[18] = target: Short transient receptor potential channel 4 (Mus musculus) (UniProt Q9QUQ5); assay: block of DAMGO-driven TRPC4 calcium entry – cell-based, HEK293 TRPC4/mu-opioid, Fluo-4 calcium, dose response (AID 434942;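 active = primary screen inhibitor hit that blocks the TRPC4 channel at some tested dose, yielding a dose curve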)
[19] = target: Short transient receptor potential channel 6 (Mus musculus) (UniProt Q61143); assay: TRPC6 blockade by TRPC4 inhibitor hits – cell-based, HEK293, membrane potential dye, duplicate, selectivity assay for TRPC4 inhibitor project, confirmation (AID 434948;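 active = active in primary screen and both duplicates, each dropping signal beyond three positive-control SD with fluorescence still positive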); settings: HEK293 TRPC6, membrane potential dye fluorescence, at 10 µM, stimulated with maximal-effect acetylcholine; active compounds read high
[20] = target: Short transient receptor potential channel 6 (Mus musculus) (UniProt Q61143); assay: TRPC6 opening by TRPC4 activator hits – cell-based, HEK293, membrane potential dye, duplicate, selectivity assay for TRPC4 activator project, confirmation (AID 434950;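 active = membrane potential signal rise above negative control mean plus 3 SD in both duplicates, also active in the earlier TRPC4 screen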;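 note: 0% = buffer only wells and 100% = acetylcholine maximal-effect wells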); settings: HEK293 TRPC6, membrane potential fluorescence, at 10 µM; activation: active compounds read high; outcome: activation
[21] = target: Short transient receptor potential channel 6 (Mus musculus) (UniProt Q61143); assay: positive modulators of mouse TRPC6 channel – HEK293 cells, membrane potential dye, duplicate, selectivity assay for TRPC4 potentiator project, confirmation (AID 434952;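 active = compound raising the membrane signal above positive-control mean plus 3 SD in both repeats, and a primary screen hit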); settings: HEK293 TRPC6, membrane potential dye fluorescence, at 10 µM, maximal acetylcholine added after compound; active compounds read high
[22] = target: Short transient receptor potential channel 4 (Mus musculus) (UniProt Q9QUQ5); assay: calcium flux activators in TRPC4/5HT1a cells, counter-screen for TRPC4 activator project, cell-based, second counter screen, HEK293 TRPC4/5HT1a, Fluo-4 (AID 434977;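 active = calcium signal rise above buffer-control mean plus 5 SD in both duplicates, and also a hit in the primary screen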;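 note: plate controls were assay buffer for no effect and maximal serotonin response for full effect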); settings: Fluo-4 calcium flux, at 10 µM; active compounds read high
[23] = serotonin-gated TRPC4 signal block – cell-based, second counter screen, HEK293 TRPC4/5HT1a, Fluo-4, counter-screen for TRPC4 inhibitor project, confirmation (AID 434978;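 active = primary screen active whose calcium signal fell more than 3 SD beyond the full-serotonin control mean in both duplicate plates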;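 note: serotonin given first at submaximal then at maximal dose after compound preincubation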); settings: Fluo-4 calcium flux, at 10 µM, serotonin added to trigger calcium flux; active compounds read high
[24] = nonspecific calcium rise without TRPC4 – cell-based, HEK293 mu-opioid receptor line, counter-screen for TRPC4 activator project, confirmation (AID 449723;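 active = hit in primary screen, with calcium signal over 5 SD above buffer well mean in both duplicates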;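 note: counter screen cells carry the mu-opioid receptor alone and lack TRPC4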); settings: HEK293 mu-opioid cells, Fluo-4 calcium fluorescence, at 10 µM; active compounds read high
[25] = nonspecific potentiation of DAMGO calcium response – cell-based, HEK293 mu-opioid receptor line, counter-screen for TRPC4 allosteric potentiator project, confirmation (AID 449724;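 active = calcium signal rise more than 3 SD above the low-dose agonist control mean, in both duplicate plates and the primary screen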); settings: HEK293 mu-opioid receptor cells, Fluo-4 calcium flux, at 10 µM, compound added before EC20 DAMGO stimulus; active compounds read high

COc1ccccc1C1SCCN1C(=O)c1ccc([N+](=O)[O-])cc1 (stereo not given)
inactive: outcome [1] | outcome [2] | outcome [3] | outcome [4] | outcome [5] | outcome [6]

CC1CC(C)CN(C/C=C/c2ccccc2[N+](=O)[O-])C1 (stereo not given)
active: activity change, negative = inhibition [2] 4.24% | signal change vs control [3] 266% | membrane potential signal change [4] 0.38%
inactive: outcome [1] | outcome [5] | outcome [6]

O=C(CCN1CCN(Cc2ccccc2)CC1)Nc1nccs1
active: potentiation [7] 19% | potentiation [8] 11% | potentiation [9] 17%

CCOC(=O)N1CCN(C(=O)c2ccc3c(c2)N(Cc2ccc(C)cc2)CCS3)CC1
active: activity change, negative = inhibition [2] 0.69% | signal change vs control [3] 307%
inactive: outcome [1] | outcome [4] | outcome [5] | outcome [6]

C=C(C)c1cccc(C(C)(C)NC(=O)NCCN(CC)CC)c1
active: activity change, negative = inhibition [2] 1.45% | membrane potential signal change [4] 0.09% | inhibition [5] 54.4%
inactive: outcome [1] | outcome [3] | outcome [6]

Cc1cc(Nc2ccc(N3CCOCC3)cc2)c2cccc(C)c2n1
active: inhibition [1] 59% | activity change, negative = inhibition [2] -24.1% | signal change vs control [3] 26.5% | membrane potential signal change [4] -362%
inactive: outcome [5] | outcome [6]

N=c1n(CCc2ccccc2)c2ccccc2n1Cc1ccccc1F
inactive: outcome [11]
active: membrane potential signal change [10] 129% | percent change from control (negative = decrease, positive = increase) [12] 20.5% | inhibition [13] 90.5% | inhibition [5] 66.5%

COc1cc(/C=C2/SC(=S)N(Cc3ccccc3)C2=O)cc(Cl)c1O
active: activation [14] 144% | potentiation [7] 11% | potentiation [8] 21% | activation [20] 930% | potentiation, percent of control [21] 310% | activation [22] 156% | activation [24] 165% | activation [25] 1140%
inactive: outcome [15] | outcome [16] | outcome [17] | outcome [18] | outcome [19] | outcome [23] | outcome [9]

COc1ccc(CC(=O)Nc2sc(Cc3ccccc3)c(C)c2C(N)=O)cc1
inactive: outcome [1] | outcome [2] | outcome [3] | outcome [4] | outcome [5] | outcome [6]

CCN(CC)CCn1c2ccc(Cl)cc2c2nc(C)sc21
inactive: outcome [2] | outcome [3] | outcome [6]
active: inhibition [1] 57.5% | membrane potential signal change [4] -267% | inhibition [5] 49.7%

Cc1cc(OCCNCCO)cc(C)c1Cl
active: activation [14] 122% | activation [15] 65% | potentiation [7] 20% | potentiation [8] 19% | activation [20] 37% | activation [22] 35.3% | potentiation [9] 24.3%
inactive: outcome [16] | outcome [17] | outcome [18] | outcome [19] | outcome [21] | outcome [23] | outcome [24] | outcome [25]

CCOC(=O)c1c(NC(=O)COC(=O)Cc2c[nH]c3ccccc23)sc(C(=O)N(C)C)c1C
inactive: outcome [15] | outcome [16] | outcome [17] | outcome [18] | outcome [19] | outcome [21] | outcome [23] | outcome [24] | outcome [25]
active: activation [14] 194% | potentiation [7] 15% | potentiation [8] 55% | activation [20] 46% | activation [22] 107% | potentiation [9] 60%
